Test [1] deals with Glutathione peroxidase 1 (Homo sapiens) (UniProt P07203). Briefly: Primary qHTS Assay for Inhibitors of Recombinant Selenoprotein Glutathione Peroxidase 1 (GPX1) (AID 1845191). For activity, negative = inhibition: % is set by controls: 0 for no effect and ±100 for the full control effect. Note: nearly all actives have a fitted effect of over 65% in size. The method, boiled down: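 GR-coupled assay: compounds preincubated 30 min at room temperature with GPX1, then reaction started with CHP; final 10 nM GPX1, 1 mM GSH, 0.5 mM CHP, 0.5 mM NADPH, 100 nM GR, 0.01% BSA, pH 7.5 Tris buffer. NADPH fluorescence (340/450 nm) read at 0 and 15 min.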

Test [2] concerns the target Phospholipid hydroperoxide glutathione peroxidase GPX4 (Homo sapiens) (UniProt P36969). Briefly: Primary qHTS Assay for Inhibitors of Recombinant Selenoprotein Glutathione Peroxidase 4 (GPX4) (AID 1845192). For activity change, negative = inhibition: series mostly up to about 50 µM; % is set by controls: 0 for no effect and ±100 for the full control effect. Note: nearly all actives have a fitted effect of over 65% in size. The method, boiled down:
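GR-coupled assay: recombinant GPX4 preincubated 30 min with compound at room temperature; final 200 nM GPX4, 1 mM GSH, 0.5 mM cumene hydroperoxide, 0.5 mM NADPH, 100 nM GR, 0.01% BSA, pH 7.5 Tris. NADPH fluorescence (340/450 nm) read at 0 and 15 min.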
On the technique in general: In qHTS, concentration-response curves come from the screen itself.

The target of test [3] is Luciferin 4-monooxygenase (Photinus pyralis) (UniProt P08659). Briefly: Primary firefly luciferase (FLuc) qHTS assay for identification of artifact compounds. (AID 1845220).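 For activity change, negative = inhibition: series mostly up to about 54 µM; plate controls were DMSO vehicle for no effect and no enzyme for full effect.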 Note: nearly all actives have a fitted effect of over 60% in size. Note: potency is the fitted concentration of half-maximal effect. The method, boiled down: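 Titrated compounds were incubated 15 min at RT, protected from light, with luciferin and ATP at 10 uM; reaction started with 10 nM FLuc, luminescence imaged at 5 min, and concentration-response fitted by Hill equation.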

Test [4] can be described thus: Primary fluorescence-based thiol-reactive (MSTI) qHTS assay for identification of artifact compounds. (AID 1845221).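 For activity change, negative = thiol reactive: series mostly up to about 54 µM; thiol-reactive compounds lower the probe fluorescence signal.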 Note: nearly all actives have a fitted effect of over 65% in size. Note: potency is the fitted concentration of half-maximal effect. The method, boiled down: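 A multi-concentration qHTS design tested compounds against 4 uM MSTI, pH 7.4 phosphate-buffered saline. Plates were protected from light for 1 h at room temperature before imaging fluorescence.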
Test [5] has as its system Nanoluciferase (engineered Oplophorus gracilirostris luciferase). Briefly: Primary Nanoluciferase (NLuc) qHTS assay for identification of artifact compounds. (AID 1845222).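 Note: NLuc secreted into diluted conditioned medium of S16 cells; series mostly up to about 54 µM; 0% = DMSO and -100% = no enzyme.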 The method, boiled down:
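qHTS format, against NLuc in S16 cell-conditioned medium. Nano-Glo substrate 1:100 was added after 15 min at room temperature. Luminescence was taken after a further 5 min.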

Test [6] can be described thus: Primary redox qHTS assay for identification of artifact compounds. (AID 1845223).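 Note: 0% = DMSO and 100% = reference compound.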 The method, boiled down:
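Amplex Red (25 uM) and HRP (250 mU/mL) in HBSS, with compounds for 15 min, then 250 uM DTT for 30 min, room temperature, dark. Fluorescence 525/598 nm read; normalized to DMSO and 10 uM DA3003; Hill fit.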

Values without a mark were called inactive. Inconclusive results are not listed. Activity calls are given as the source filed them. Calls come from the whole dose curve; as a rule, active = well fitted curve in the direction sought with a large enough effect; inconclusive = small, poorly fitted or top-dose-only effect, or another doubt; inactive = no such curve, though single readings can be large; an effect the other way counts as inactive or inconclusive.

Sequence of Glutathione peroxidase 1 (Homo sapiens) (P07203 whole entry, looked up): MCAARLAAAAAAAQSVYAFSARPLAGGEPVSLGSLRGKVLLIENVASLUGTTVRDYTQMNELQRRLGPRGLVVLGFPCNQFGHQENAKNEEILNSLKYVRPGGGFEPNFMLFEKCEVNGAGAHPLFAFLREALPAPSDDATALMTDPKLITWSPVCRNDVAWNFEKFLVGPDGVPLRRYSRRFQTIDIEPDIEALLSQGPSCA
Sequence of Phospholipid hydroperoxide glutathione peroxidase GPX4 (Homo sapiens) (P36969 whole entry, looked up): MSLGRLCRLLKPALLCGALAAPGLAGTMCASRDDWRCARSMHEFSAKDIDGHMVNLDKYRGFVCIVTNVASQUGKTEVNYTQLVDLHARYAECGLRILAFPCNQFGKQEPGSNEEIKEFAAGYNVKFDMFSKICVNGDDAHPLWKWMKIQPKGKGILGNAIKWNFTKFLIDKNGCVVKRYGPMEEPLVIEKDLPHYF

Consider `CC1(C)C2CC[C@@]34CC(CC[C@H]3[C@]2(C)CC[C@@H]1O[C@@H]1O[C@H](CO)[C@@H](O)[C@H](O)[C@H]1O)[C@](C)(O)C4` (some centres undefined), for which the Potency result in test [1], in test [2], in test [3], in test [4], in test [5] and in test [6] was “inactive” in each case.
Take `C[C@@H]1O[C@@H](O[C@H]2[C@@H]3C=CO[C@@H](O[C@@H]4O[C@H](CO)[C@@H](O)[C@H](O)[C@H]4O)[C@@H]3[C@@]3(CO)O[C@@H]23)[C@H](O)[C@H](OC(=O)/C=C/c2ccc(O)c(O)c2)[C@H]1O`: the Potency result in test [1], in test [2], in test [3], in test [5] and in test [6] was “inactive” throughout. The Potency in test [4] is 0.562 µM (active).
Turning to `Cc1c(-c2ccc3c(c2)OCO3)oc2ccc(C(O)C(C)O)cc12` (centres undefined), the Potency entry in test [1], in test [2], in test [4], in test [5] and in test [6] was “inactive” throughout. Moreover, the Potency in test [3] was 1.17 µM (active).
Take `CC(C)=CCC[C@](C)(O[C@@H]1O[C@H](CO)[C@@H](O)[C@H](O)[C@H]1O)[C@H]1CC[C@]2(C)[C@@H]1[C@H](O)CC1[C@@]3(C)CC[C@H](O)C(C)(C)C3[C@@H](O[C@@H]3O[C@H](CO)[C@@H](O)[C@H](O)[C@H]3O[C@@H]3O[C@@H](C)[C@H](O)[C@@H](O)[C@H]3O)C[C@]12C` (some centres undefined): the Potency result in test [1] and in test [2] was “inactive” in each case. In test [3], the activity change, negative = inhibition is -2.06% [at 11.6 µM]. Moreover, the activity change, negative = thiol reactive in test [4] was 209% [at 11.5 µM]. The activity, negative = inhibition in test [5] is 4.23% [at 11.6 µM]. The redox activity (% of DA3003) in test [6] was 5.49% [at 11.5 µM].
Regarding `CC/C=C/C=C/C1(C)OC(CC(CO)OC)=CC1=O` (centres undefined), the Potency entry in test [1], in test [2], in test [3], in test [4], in test [5] and in test [6] was “inactive” throughout.
Turning to `C/C=C/C=C/C=C/C(=O)OC1C=C2C(O)OC(=O)[C@]2(O)[C@@]2(C)CCCC(C)(C)[C@H]12` (some centres undefined), the Potency entry in test [1], in test [2], in test [3], in test [4], in test [5] and in test [6] was “inactive” throughout.
Consider `Fc1ccc(-c2c3cccc(C(F)(F)F)c3nn2Cc2ccc(F)cc2Cl)cc1`, for which the Potency result in test [1], in test [2], in test [3], in test [4], in test [5] and in test [6] was “inactive” throughout.
For the compound `CC(C)(O)C1CC=C(C(=O)OC[C@H]2O[C@@H](Oc3cc(C(=O)O)cc(O)c3O)[C@H](O)[C@@H](O)[C@@H]2O)CC1` (some centres undefined), the Potency result in test [1], in test [2], in test [3], in test [5] and in test [6] was “inactive” in each case. Besides, the Potency in test [4] is 5.19 µM (active).
Turning to `COc1ccc(-n2c(=O)[nH]c3cc(C(=O)NCc4ccc(Cl)cc4)sc3c2=O)nc1OC`, the Potency result in test [1], in test [2], in test [3], in test [4], in test [5] and in test [6] was “inactive” each time.
In the case of `C=C1C(OC(C)=O)CCC2(C)CCC(C(C)(C)O)CC12` (centres undefined), the Potency entry in test [1], in test [2], in test [3], in test [4], in test [5] and in test [6] was “inactive” in each case.
Consider `CC1(C)OC(=O)C=C[C@@]2(C)C1CC(=O)[C@]1(C)C2CC[C@@]2(C)[C@H](c3ccoc3)OC(=O)[C@H]3O[C@]321` (some centres undefined), for which the Potency result in test [1], in test [2], in test [3], in test [4], in test [5] and in test [6] was “inactive” throughout.
For the compound `C=C1C(=O)OC2CC(COC(=O)C(C)C)=C(C(C)CCCOC(C)=O)[C@@H](OC(C)=O)C12` (some centres undefined), the Potency result in test [1], in test [2], in test [3], in test [4], in test [5] and in test [6] was “inactive” throughout.
Consider `C[C@@H]1O[C@@H](OC2C(CO)OC(OCC3OC(OC(=O)[C@]45CCC(C)(C)CC4C4=CCC6[C@@]7(C)CC[C@@H](O)[C@](C)(C(=O)O)C7CC[C@@]6(C)[C@]4(C)CC5)C(O)C(O)C3O)C(O)C2O)[C@H](O)[C@H](O)[C@H]1O` (some centres undefined), for which the Potency entry in test [1] and in test [2] was “inactive” in each case. In addition, in test [3], the activity change, negative = inhibition was -1.59% [at 11.6 µM]. The activity change, negative = thiol reactive in test [4] is 268% [at 11.5 µM]. In addition, the activity, negative = inhibition in test [5] is 3.23% [at 11.6 µM]. In addition, the redox activity (% of DA3003) in test [6] was 10.6% [at 11.5 µM].
On to `CCN=C1N[C@@H]2[C@@H](O)[C@H](O)[C@@H](CO)O[C@@H]2S1`, for which the Potency entry in test [1], in test [2], in test [3], in test [4], in test [5] and in test [6] was “inactive” in each case.
Turning to `Cn1cc(CCn2cnc(-c3cnn(C)c3)c2-c2ccc(C#N)cc2)cn1`, the Potency result in test [1], in test [2], in test [3], in test [4], in test [5] and in test [6] was “inactive” in each case.
With `CC(C)C1(O)NC(=O)C(CC2(O)c3ccccc3N3C(=O)C(C)(C)NC32)n2c1nc1ccccc1c2=O` (centres undefined), the Potency entry in test [1], in test [2], in test [3], in test [4], in test [5] and in test [6] was “inactive” in each case.
Regarding `C=C1C2(C)CC3C4(C)OC(C5OC56C4=CC(=O)OC6(C)C)C3(C)C13C(=O)OC(C)C3(O)C2=O` (centres undefined), the Potency result in test [1], in test [2], in test [3], in test [4], in test [5] and in test [6] was “inactive” in each case.
For `COC(=O)C1=CO[C@@H](O[C@@H]2O[C@H](CO)[C@@H](O)[C@H](O)[C@H]2O)[C@H]2[C@@H]1[C@H](O)[C@H](O)[C@]2(C)O`, the Potency result in test [1], in test [2], in test [3], in test [5] and in test [6] was “inactive” each time. Also, the Potency in test [4] was 13 µM (active).
For `CC1OC(O[C@H]2CC[C@@]3(C)C(CC[C@]4(C)C3CC=C3C5CC(C)(C)CC[C@]5(C(=O)OC5OC(CO)C(OC6OCC(OC7OCC(O)C(O)C7O)C(O)C6O)C(O)C5O)CC[C@]34C)C2(C)C)C(O)C(O)C1OC1OC(CO)C(O)C(OC2OC(CO)C(O)C(O)C2O)C1O` (some centres undefined), the Potency result in test [1] and in test [2] was “inactive” throughout. In addition, the outcome in test [3] was “inactive [at 11.6 µM]”. Further, the activity change, negative = thiol reactive in test [4] was 250% [at 11.5 µM]. For the same compound, in test [5], the activity, negative = inhibition is 0.21% [at 11.6 µM]. For the same compound, in test [6], the redox activity (% of DA3003) is 2.88% [at 11.5 µM].

For the origin of these results see PubChem BioAssay (NCATS).
